This is part of a sample that, as a whole, favours compounds with a hit. Of some 79,000 tested, about 15% had one in any assay. The source made the active and inactive calls. No stated cut-off is given here; in the data, active means growth inhibition above about 70%; inactive means the rest.
How the values were obtained:
[1] = NCI Yeast Anticancer Drug Screen. Data for the rad52 strain (AID 147);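 further: 0% = growth of vehicle-treated control cultures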; details: S. cerevisiae rad52 mutant growth inhibition, hits give high values
Method in brief: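 Inhibition of yeast growth, referenced to vehicle controls, was the measured output for a strain with defective DNA damage repair.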

[2] = NCI Yeast Anticancer Drug Screen. Data for the wt1 strain (AID 149);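 further: 0% = growth of vehicle-treated wt1 cultures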; details: S. cerevisiae wt1 strain (SPY 50644) growth inhibition, hits give high values
Method in brief: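 Each compound is tested on wt1 yeast and the loss of growth versus vehicle gives the inhibition value.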

[3] = NCI Yeast Anticancer Drug Screen. Data for the rad50EPP+ strain (AID 151);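 further: 0% = growth of vehicle-treated control cultures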; details: S. cerevisiae rad50 mutant strain, hits give high values
Method in brief: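 Genetically defined yeast (rad50EPP+, DNA damage repair alteration) is grown with compound, and inhibition of growth is expressed relative to vehicle-treated controls.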

[4] = NCI Yeast Anticancer Drug Screen. Data for the mgt1 strain (AID 153); details: S. cerevisiae mgt1 mutant growth inhibition, hits give high values
Method in brief: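 In the mgt1 strain, test compounds were added and growth inhibition was determined relative to vehicle-treated controls.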

[5] = NCI Yeast Anticancer Drug Screen. Data for the rad50 strain (AID 155);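 further: 0% = growth of vehicle-only cultures of the same strain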; details: S. cerevisiae rad50 strain growth inhibition, hits give high values
Method in brief: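 Vehicle-treated cultures provide the reference for the growth inhibition reported for compound-exposed, repair-deficient yeast.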

[6] = NCI Yeast Anticancer Drug Screen. Data for the mec2-1 strain (AID 157); details: S. cerevisiae mec2-1 strain, hits give high values
Method in brief: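 Each compound was tested on mec2-1 yeast, a strain altered in DNA damage repair or cell cycle control. Growth inhibition is reported relative to vehicle.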

[7] = NCI Yeast Anticancer Drug Screen. Data for the rad14 strain (AID 159);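 further: 0% = growth of vehicle-treated control cultures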; details: S. cerevisiae rad14 strain growth inhibition, hits give high values
Method in brief: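 Inhibition of growth is reported for a repair-deficient yeast mutant following compound treatment, calculated relative to cultures that received vehicle.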

[8] = NCI Yeast Anticancer Drug Screen. Data for the sgs1 mgt1 strain (AID 161);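 further: 0% = growth of cultures given vehicle only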; details: S. cerevisiae sgs1 mgt1 strain, hits give high values
Method in brief: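 Mutant yeast exposed to compound; growth scored against vehicle-only wells.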

[9] = NCI Yeast Anticancer Drug Screen. Data for the CLN2oe strain (AID 163);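 further: 0% = growth of vehicle-only control cultures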; details: S. cerevisiae CLN2oe strain, hits give high values
Method in brief: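 First, the altered yeast strain was treated with each compound; second, its growth was measured; finally, inhibition was derived by comparison with vehicle controls.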

[10] = NCI Yeast Anticancer Drug Screen. Data for the cln2 rad14 strain (AID 165);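 further: 0% = growth equal to vehicle treated cultures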; details: S. cerevisiae cln2 rad14 strain, hits give high values
Method in brief: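 Test compounds were added to cln2 rad14 yeast cultures; inhibition of growth was then determined by comparison with vehicle treatment.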

[11] = NCI Yeast Anticancer Drug Screen. Data for the bub3 strain (AID 167); details: S. cerevisiae bub3 mutant strain, hits give high values
Method in brief: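 Mutant yeast screening strain plus compound; vehicle-treated cultures serve as the 0% inhibition reference.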

[12] = NCI Yeast Anticancer Drug Screen. Data for the wt2 strain (AID 169); details: S. cerevisiae wt2 strain growth inhibition, hits give high values
Method in brief: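 The panel's yeast strains carry defined changes in DNA repair or cell cycle genes. Each strain is grown with compound, and growth loss is scored relative to vehicle.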

[13] = NCI Yeast Anticancer Drug Screen. Data for the mlh1 strain (AID 171);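 further: 0% = growth of vehicle-treated control cultures of the same strain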; details: S. cerevisiae mlh1 strain growth inhibition, hits give high values
Method in brief: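 Inhibition values reflect reduced yeast growth in the presence of compound, referenced to vehicle controls, using a strain chosen for its alteration in DNA repair or cell cycle control.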

[14] = NCI Yeast Anticancer Drug Screen. Data for the sgs1 strain (AID 173);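 further: 0% = growth of vehicle-only control cultures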; details: S. cerevisiae sgs1 mutant, hits give high values
Method in brief: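 Vehicle-treated cultures served as reference for growth inhibition of a yeast strain altered in DNA damage repair or cell cycle control after compound exposure.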

[15] = NCI Yeast Anticancer Drug Screen. Data for the mlh1 rad18 strain (AID 175); details: S. cerevisiae mlh1 rad18 strain growth inhibition, hits give high values
Method in brief: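 Inhibition values reflect reduced growth of mutant yeast versus vehicle-treated controls following compound exposure; the mutations affect DNA damage repair.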

[16] = NCI Yeast Anticancer Drug Screen. Data for the rad18 strain (AID 177); details: S. cerevisiae rad18 mutant growth inhibition, hits give high values
Method in brief: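 Steps: expose repair-mutant yeast to compound; measure growth; express as inhibition relative to vehicle control.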

[17] = at 5.0 µM (retest, dose inferred, filed as 0.5)
[18] = at 50.0 µM (retest, dose inferred, filed as 5.0)

Measured: growth inhibition

CC(C)Cc1ncc(CCCN=C(N)N)[nH]c1=O
inactive: [1]; at 1.2 µM -7% | [1]; at 3.7 µM -10% | [1]; at 11.0 µM -5% | [1]; at 33.0 µM -1% | [1]; at 100.0 µM -5% | [2]; at 1.2 µM 0% | [2]; at 3.7 µM 1% | [2]; at 11.0 µM 4% | [2]; at 33.0 µM 3% | [2]; at 100.0 µM 6% | [3]; at 1.2 µM -2% | [3]; at 3.7 µM -13% | [3]; at 11.0 µM 0% | [3]; at 33.0 µM 9% | [3]; at 100.0 µM 9% | [4]; at 1.2 µM -2% | [4]; at 3.7 µM -5% | [4]; at 11.0 µM -3% | [4]; at 33.0 µM -6% | [4]; at 100.0 µM -6% | [5]; at 1.2 µM -14% | [5]; at 3.7 µM -19% | [5]; [17] -5% | [5]; at 11.0 µM -21% | [5]; at 33.0 µM -20% | [5]; [18] 4% | [5]; at 100.0 µM 2% | [6]; at 1.2 µM -4% | [6]; at 3.7 µM -2% | [6]; [17] 3% | [6]; at 11.0 µM -3% | [6]; at 33.0 µM -5% | [6]; [18] 49% | [6]; at 100.0 µM -3% | [7]; at 1.2 µM 0% | [7]; at 3.7 µM 1% | [7]; at 11.0 µM 15% | [7]; at 33.0 µM 11% | [7]; at 100.0 µM -2% | [8]; [17] 1% | [8]; [18] 38% | [9]; at 1.2 µM -4% | [9]; at 3.7 µM -5% | [9]; at 11.0 µM -13% | [9]; at 33.0 µM -11% | [9]; at 100.0 µM -7% | [10]; [17] -7% | [10]; [18] 38% | [11]; at 1.2 µM -9% | [11]; at 3.7 µM -6% | [11]; [17] -6% | [11]; at 11.0 µM -10% | [11]; at 33.0 µM -14% | [11]; at 100.0 µM -14% | [12]; at 1.2 µM 6% | [12]; at 3.7 µM 12% | [12]; at 11.0 µM 15% | [12]; at 33.0 µM 17% | [12]; at 100.0 µM 14% | [13]; at 1.2 µM -11% | [13]; at 3.7 µM -6% | [13]; at 11.0 µM -6% | [13]; at 33.0 µM -4% | [13]; at 100.0 µM -1% | [14]; at 1.2 µM -13% | [14]; at 3.7 µM -12% | [14]; at 11.0 µM -6% | [14]; at 33.0 µM -3% | [14]; at 100.0 µM -8% | [15]; [17] 2% | [15]; [18] 55% | [15]; at 50.0 µM 33.4% | [16]; at 1.2 µM -7% | [16]; at 3.7 µM -2% | [16]; at 11.0 µM -5% | [16]; at 33.0 µM -8% | [16]; at 100.0 µM -6%
active: [5]; at 50.0 µM 82.8% | [6]; at 50.0 µM 77.8% | [8]; at 50.0 µM 84.2% | [10]; at 50.0 µM 74.5% | [11]; [18] 91% | [11]; at 50.0 µM 81.8%

CCC(C)COC(=O)Nc1cccc(Cl)c1 (stereo unspecified)
active: [1]; at 100.0 µM 91% | [2]; at 100.0 µM 99% | [3]; at 100.0 µM 72% | [4]; at 100.0 µM 99% | [5]; at 50.0 µM 98.9% | [5]; at 100.0 µM 99% | [6]; at 50.0 µM 98.1% | [6]; at 100.0 µM 98% | [7]; at 100.0 µM 99% | [8]; at 50.0 µM 98.8% | [9]; at 100.0 µM 99% | [10]; at 50.0 µM 97.5% | [11]; at 50.0 µM 98.6% | [11]; at 100.0 µM 99% | [12]; at 33.0 µM 82% | [12]; at 100.0 µM 99% | [13]; at 100.0 µM 99% | [14]; at 33.0 µM 87% | [14]; at 100.0 µM 99% | [15]; at 50.0 µM 97.5% | [16]; at 100.0 µM 98%
inactive: [1]; at 1.2 µM 5% | [1]; at 3.7 µM 6% | [1]; at 11.0 µM 11% | [1]; at 33.0 µM 59% | [2]; at 1.2 µM 1% | [2]; at 3.7 µM -1% | [2]; at 11.0 µM 0% | [2]; at 33.0 µM 6% | [3]; at 1.2 µM 6% | [3]; at 3.7 µM 15% | [3]; at 11.0 µM 39% | [3]; at 33.0 µM 61% | [4]; at 1.2 µM -7% | [4]; at 3.7 µM 0% | [4]; at 11.0 µM -8% | [4]; at 33.0 µM 29% | [5]; at 1.2 µM 9% | [5]; at 3.7 µM 22% | [5]; [17] -7% | [5]; at 11.0 µM 25% | [5]; at 33.0 µM 68% | [5]; [18] 54% | [6]; at 1.2 µM -5% | [6]; at 3.7 µM -10% | [6]; [17] -1% | [6]; at 11.0 µM -34% | [6]; at 33.0 µM -1% | [6]; [18] 32% | [7]; at 1.2 µM 3% | [7]; at 3.7 µM 2% | [7]; at 11.0 µM 2% | [7]; at 33.0 µM 34% | [8]; [17] -4% | [8]; [18] 53% | [9]; at 1.2 µM 0% | [9]; at 3.7 µM 1% | [9]; at 11.0 µM -7% | [9]; at 33.0 µM 4% | [10]; [17] -24% | [10]; [18] 1% | [11]; at 1.2 µM -2% | [11]; at 3.7 µM -4% | [11]; [17] -14% | [11]; at 11.0 µM 12% | [11]; at 33.0 µM 27% | [11]; [18] 25% | [12]; at 1.2 µM -2% | [12]; at 3.7 µM -2% | [12]; at 11.0 µM -2% | [13]; at 1.2 µM -6% | [13]; at 3.7 µM -5% | [13]; at 11.0 µM -7% | [13]; at 33.0 µM 57% | [14]; at 1.2 µM 0% | [14]; at 3.7 µM 2% | [14]; at 11.0 µM 7% | [15]; [17] -9% | [15]; [18] 69% | [16]; at 1.2 µM 4% | [16]; at 3.7 µM 5% | [16]; at 11.0 µM 1% | [16]; at 33.0 µM 27%
